Structures can show the parent of a compound that is named as a salt. Unmarked numbers belong to inactive results.
Test system: Plasmodium falciparum NF54/iGP1_RE9H ulg8 stage V gametocytes
Assay: gametocyte viability (luciferase signal relative to DMSO control) (% of DMSO control); higher = less gametocytocidal activity, active = 50 or less
Conditions: exposure time: 72 h
Description: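 Synchronous P. falciparum NF54/iGP1_RE9H ulg8 mature stage V gametocytes (day 12) were exposed to Cayman Epigenetics Screening Library compounds at 10 µM or 1 µM for 72 h at 37 °C. Viability was read as RE9H luciferase bioluminescence, normalised to DMSO plate controls (100%); 50 µM methylene blue was the positive control.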

Row | SMILES | gametocyte viability (concentration: 1 µM) | gametocyte viability (concentration: 10 µM)
1 | CCC(=O)N1CCOc2c(cc(-c3ccc(OC)c(OC)c3)cc2OC[C@H]2CCCN(C)C2)C1 [I-CBP112 (hydrochloride)] | 84.5 | 86.9
2 | Cn1cc(CNCC2CCN(c3ncc(C(=O)NO)cn3)CC2)c2ccccc21 | 62 | 66.3
3 | Nc1ncnc2c1ncn2[C@@H]1O[C@H](C[C@@H](N)CC[C@H](N)C(=O)O)[C@@H](O)[C@H]1O [Sinefungin] | 88.5 | 85.6
4 | COc1ccccc1C(=O)Nc1cc2c(cc1N1CCCC1)n(C)c(=O)n2C | 79.5 | 65.1
5 | COc1cc2nc(N3CCCC3)nc(NCCCCCN3CCCC3)c2cc1OC | 92.2 | 18.9 (active)
6 | CC(/C=C/C(=O)NO)=C\[C@@H](C)C(=O)c1ccc(N(C)C)cc1 [Trichostatin A] | 53.7 | 35.4 (active)
7 | O=C(CCCCCCC(=O)Nc1ccccc1)NO | 86.4 | 56.2
8 | COc1cccc2c1c(O)c(C(=O)N(C)c1ccc(C(F)(F)F)cc1)c(=O)n2C [Tasquinimod] | 83.1 | 82.9
9 | Cn1cc(CCn2cnc(-c3cnn(C)c3)c2-c2ccc(C#N)cc2)cn1 | 91.3 | 89.1
10 | NC(=O)[C@H](CCCN=C(N)CF)NC(=O)c1ccccc1 [F-Amidine (trifluoroacetate salt)] | 103 | 95.9
11 | O=C(O)CCCc1ccccc1 [Sodium 4-Phenylbutyrate] | 90.4 | 89.2
